Assay results as given in the OligoGym collection.

target: ACSL3; experiment: pooled miR-30 sensor sort-seq; sequence = guide strand; details: shRNA
Note: reference of the scale not given here.

Sequence | sensor-assay potency score (higher = more potent)
TATCTAAAGTATCACATCCAGG | -0.889
TTTGATTTCACAGCAAACTAAT | -0.867
TTTTTGAAGACTGATCTGCTAA | 0.185
TTGTAGTCCCACACTTCGGAAA | -1.33
TTTTCTTGTCTTGACTCGGAGA | -0.78
TACAGAGCCACCTTTGTCCATT | -0.892
TTTAGCTTCATGGTAGATGGTT | 0.468
TAATTTTTGAAGACTGATCTGC | 0.522

target: ACSM2A; experiment: as above; details: shRNA

Sequence | sensor-assay potency score (higher = more potent)
TTGTCTCGAAGCTTGGCTCGTT | 0.119
TCATGGGACAGGAACTGCGAGG | -1.14
ATGATCTGTACATCATAACAGG | -1.32

target: ACSM2B; experiment: as above; details: shRNA

Sequence | sensor-assay potency score (higher = more potent)
TCCTGCTGTAGCAACATCCGGT | -0.567
TTGTCTCGAAGTTTGGTTCGTT | 0.313
TTGGTTCGTTGAATTTTCCCTG | 0.266
TTAATGATATCATCTGCCCGTC | -0.544
TTGGGTACTTGTATGGGGCTGT | 0.442
TTTCTCAGACACCAGTAGCTTA | -0.818
TTGGCTGCTGTCTTGTCGGGAT | -0.364
TAAACTGGAAATACCCATCTTC | 0.528
ATAACCTGTACATCATAACAGG | -1.03
TTTCATTGTCTTGGAAACCATG | -1.14
TGACTTCACATGCTGCTGCAGC | -0.423
TATCTTTCTTGGGTACTTGTAT | -0.285
TAACCTGTACATCATAACAGGA | -0.501
TTGATTTTCATTGTCTTGGAAA | -0.899
TTAATGTAGAGAGTGCGGCTGG | 0.202
